About 980 (75%) of roughly 1,300 compounds were called active. About 4% were inconclusive and are not listed. This is one part of the list. Values without a mark were called inactive.
These compounds were tested against Sulfhydryl oxidase 1 (Homo sapiens) (UniProt O00391) (assay: QSOX1 enzyme inhibitors, primary screen, biochemical, HyperBlu H2O2 luminescence, HTS (AID 1347420; note: values above 100% were filed as inconclusive)). Details: recombinant QSOX1, HyperBlu H2O2 luminescence; at 12.5 µM; active compounds read high; active = any value above zero.
Sequence of Sulfhydryl oxidase 1 (Homo sapiens) (O00391 whole entry, looked up): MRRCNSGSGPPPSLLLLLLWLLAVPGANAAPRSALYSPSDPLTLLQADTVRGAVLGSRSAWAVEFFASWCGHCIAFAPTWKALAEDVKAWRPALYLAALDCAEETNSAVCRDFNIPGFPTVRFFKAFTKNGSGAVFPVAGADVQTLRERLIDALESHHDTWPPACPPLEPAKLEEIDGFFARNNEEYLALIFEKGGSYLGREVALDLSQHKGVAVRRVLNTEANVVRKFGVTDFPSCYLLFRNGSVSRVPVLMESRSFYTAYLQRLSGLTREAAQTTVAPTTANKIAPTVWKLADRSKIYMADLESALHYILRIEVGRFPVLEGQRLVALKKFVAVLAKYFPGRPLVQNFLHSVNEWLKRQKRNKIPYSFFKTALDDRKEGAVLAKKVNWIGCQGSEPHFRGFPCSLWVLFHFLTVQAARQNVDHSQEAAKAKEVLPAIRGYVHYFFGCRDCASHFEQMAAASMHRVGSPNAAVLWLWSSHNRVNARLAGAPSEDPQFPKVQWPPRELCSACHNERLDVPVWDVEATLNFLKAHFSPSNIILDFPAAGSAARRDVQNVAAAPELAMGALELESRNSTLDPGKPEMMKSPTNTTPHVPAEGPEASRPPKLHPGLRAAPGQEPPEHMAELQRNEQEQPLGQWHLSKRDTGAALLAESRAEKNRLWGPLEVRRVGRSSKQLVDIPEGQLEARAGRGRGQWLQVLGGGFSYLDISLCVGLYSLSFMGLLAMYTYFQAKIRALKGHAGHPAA

SMILES	inhibition
Cc1cc(O)c2c(c1)C(=O)c1cc(O)cc(O)c1C2=O	17.7% (active)
CCN1C(=O)C=CC1=O	12.3% (active)
CC(C)COCC(CN(Cc1ccccc1)c1ccccc1)N1CCCC1 (stereo unspecified)	40.1% (active)
N[C@@H]1CONC1=O	-0.9%
COc1cc2c(cc1OC)-c1cc(=Nc3c(C)cc(C)cc3C)n(C)c(=O)n1CC2	4.4% (active)
NC1=NCC2c3ccccc3Cc3ccccc3N12 (stereo unspecified)	2.9% (active)
O=[N+]([O-])c1cccc2c(Br)[nH]nc12	47.4% (active)
CC(C)OC(=O)C(C)(C)Oc1ccc(C(=O)c2ccc(Cl)cc2)cc1	1.9% (active)
OCCN1CCN(CCCN2c3ccccc3C=Cc3ccccc32)CC1	47.2% (active)
CC(=O)N[C@H](C(=O)O)C(C)(C)SN=O	10.5% (active)
Cc1ccc2nc(CN(CCN(Cc3nc4ccc(C)cc4[nH]3)Cc3nc4ccc(C)cc4[nH]3)Cc3nc4ccc(C)cc4[nH]3)[nH]c2c1	-0.7%
CCCn1c(=O)c2[nH]c(C3CCCC3)nc2n(CCC)c1=O	5.5% (active)
CC1(C)CCC(NC(=O)[C@@H](N)CCC(=O)O)CC1	8.5% (active)
Fc1ccc(CN(C2=NCCN2)c2c(Cl)cccc2Cl)cc1	-1.5%
NCCS(=O)O	4.2% (active)
CCCCCCCCc1ccc(-c2ccc(C(=O)O)cc2)cc1	14.5% (active)
CCC(NC(C)C)C(O)c1ccc(O)c(O)c1 (stereo unspecified)	38.5% (active)
CCCCS(=N)(=O)CCC(N)C(=O)O (stereo unspecified)	-11.1%
NC(=NCc1ccccc1)NC(=O)c1nc(Cl)c(N)nc1N	3.9% (active)

SMILES	inhibition
CN(C)CCC(c1ccccc1)c1ccccn1 (stereo unspecified)	4.2% (active)
Oc1cc2c(cc1O)C(c1ccccc1)CNCC2 (stereo unspecified)	57.5% (active)
Cc1ccc(C(=O)Nc2ccc(S(=O)(=O)[O-])c3c2C(S(=O)(=O)[O-])=[C+]C(S(=O)(=O)O)=[C+]3)cc1NC(=O)c1cccc(NC(=O)Nc2cccc(C(=O)Nc3cc(C(=O)Nc4ccc(S(=O)(=O)[O-])c5c4C(S(=O)(=O)[O-])=[C+]C(S(=O)(=O)O)=[C+]5)ccc3C)c2)c1	17.8% (active)
NNc1nncc2ccccc12	92.6% (active)
CC(=O)[C@H]1CC[C@H]2[C@@H]3CCC4=CC(=O)CC[C@]4(C)[C@H]3CC[C@]12C	12.3% (active)
CCOC(=O)N1CCN(/[N+]([O-])=N/Oc2ccc([N+](=O)[O-])cc2[N+](=O)[O-])CC1	73.3% (active)
CC(C)NCC(O)c1cc(O)cc(O)c1 (stereo unspecified)	8.3% (active)
Nc1nc(Nc2ccccc2)nc2c1ncn2[C@@H]1O[C@H](CO)[C@H](O)C1O (stereo partly specified)	8.8% (active)
Clc1ccc2c(c1)C(N1CCNCC1)=Nc1ccccc1O2	21.3% (active)
COc1cc(SC)ccc1C(=O)N1CCC(Cc2ccccc2)CC1	-5.8%
CN=c1nc(-c2ccccc2)n(-c2ccccc2)s1	25.4% (active)
CCCN(CCc1ccccc1)C1CCc2c(O)cccc2C1 (stereo unspecified)	14% (active)
O=C(O)[C@@H]1C[C@@H](C(=O)O)N1	4.5% (active)
Clc1nccc2c1ccc1ccccc12	5.5% (active)
NC(=O)OCC(COC(N)=O)c1ccccc1	6.4% (active)
CCN1CCC[C@H]1CNC(=O)c1cc(S(N)(=O)=O)ccc1OC	1% (active)
COc1ccccc1N1CCN(CCCCN2C(=O)c3ccccc3C2=O)CC1	2% (active)
CN(C)CCOC(c1ccccc1)c1ccccc1	15.9% (active)
COc1ccccc1N1CCN(CCCCNC(=O)c2ccc3ccccc3c2)CC1	36.1% (active)

SMILES	inhibition
CCN(Cc1ccncc1)C(=O)C(CO)c1ccccc1 (stereo unspecified)	1.5% (active)
O=c1[nH]c2cc([N+](=O)[O-])c([N+](=O)[O-])cc2[nH]c1=O	87% (active)
Cn1c(=O)c2c(ncn2C)n(C)c1=O	-2%
Nc1nc(OCC2CCCCC2)c2[nH]cnc2n1	11.1% (active)
CSc1ccc(C(=O)c2[nH]c(=O)[nH]c2C)cc1	-9%
CC(C)(Sc1ccc(CCN(CCCCC2CCCCC2)C(=O)NC2CCCCC2)cc1)C(=O)O	3% (active)
CNCCCN1c2ccccc2CCc2ccccc21	34.2% (active)
CC(C)(C)C(=O)Oc1ccc(S(=O)(=O)Nc2ccccc2C(=O)NCC(=O)O)cc1	18.6% (active)
CSc1nc(N)c2ncn([C@@H]3O[C+](COP(=O)([O-])OP(=O)(O)O)[C@H](O)C3O)c2n1 (stereo partly specified)	26.4% (active)
CCN(CC)CCCN(c1ccccc1)C1Cc2ccccc2C1	94.2% (active)
CCOC(=O)C12CC1/C(=N/O)c1ccccc1O2 (stereo unspecified)	11.7% (active)
Oc1ccc(/C=C/c2cc(O)cc(O)c2)cc1	78% (active)
CCOC(=O)[C@H](CCc1ccccc1)N[C@@H](C)C(=O)N1[C@H](C(=O)O)C[C@H]2CCCC[C@@H]21	12.1% (active)
CN1CC(=O)N/C1=N\C(=O)Nc1cccc(Cl)c1	-0.6%
COc1ccc(Cl)cc1C(=O)NCCc1ccc(S(=O)(=O)NC(=O)NC2CCCCC2)cc1	7.7% (active)
NCCNS(=O)(=O)c1cccc2c(Cl)cccc12	0.7% (active)
CC(C)(C)NCC(O)c1ccc(O)c(CO)c1 (stereo unspecified)	17.3% (active)
COc1cc2nc(N3CCN(C(=O)OCc4ccccc4)C(C(=O)NC(C)(C)C)C3)nc(N)c2cc1OC (stereo unspecified)	0.6% (active)

Source: PubChem BioAssay AID1347420 (Sanford-Burnham Center for Chemical Genomics, 2020)
